# Measured values taken from PubChem BioAssay AID488969 (Vanderbilt High Throughput Screening Facility, 2010).
# The full ranking holds about 110,000 compounds; the median of “z-score” is about -0.1, and the highest 2% start at about 2. What follows is part of a selection rich in the highest values, with near analogues and random picks from the rest. The source made the active and inactive calls.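 Rule for the calls: active = z-score in the third read window above 3 or below -3; inactive = the rest.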
# Biological target: Metabotropic glutamate receptor 8 (Rattus norvegicus) (UniProt P70579)
# Assay: rat mGluR8 modulators via GIRK flux, primary screen, cell-based, thallium flux, HTS (AID 488969)
# Settings: HEK293 rat mGluR8, GIRK (G protein-gated inwardly rectifying potassium channel) thallium flux, FluoZin2; at 10 µM; stronger effect = higher value; submaximal glutamate (EC20) added with thallium
# Sequence of Metabotropic glutamate receptor 8 (Rattus norvegicus) (P70579 whole entry, looked up): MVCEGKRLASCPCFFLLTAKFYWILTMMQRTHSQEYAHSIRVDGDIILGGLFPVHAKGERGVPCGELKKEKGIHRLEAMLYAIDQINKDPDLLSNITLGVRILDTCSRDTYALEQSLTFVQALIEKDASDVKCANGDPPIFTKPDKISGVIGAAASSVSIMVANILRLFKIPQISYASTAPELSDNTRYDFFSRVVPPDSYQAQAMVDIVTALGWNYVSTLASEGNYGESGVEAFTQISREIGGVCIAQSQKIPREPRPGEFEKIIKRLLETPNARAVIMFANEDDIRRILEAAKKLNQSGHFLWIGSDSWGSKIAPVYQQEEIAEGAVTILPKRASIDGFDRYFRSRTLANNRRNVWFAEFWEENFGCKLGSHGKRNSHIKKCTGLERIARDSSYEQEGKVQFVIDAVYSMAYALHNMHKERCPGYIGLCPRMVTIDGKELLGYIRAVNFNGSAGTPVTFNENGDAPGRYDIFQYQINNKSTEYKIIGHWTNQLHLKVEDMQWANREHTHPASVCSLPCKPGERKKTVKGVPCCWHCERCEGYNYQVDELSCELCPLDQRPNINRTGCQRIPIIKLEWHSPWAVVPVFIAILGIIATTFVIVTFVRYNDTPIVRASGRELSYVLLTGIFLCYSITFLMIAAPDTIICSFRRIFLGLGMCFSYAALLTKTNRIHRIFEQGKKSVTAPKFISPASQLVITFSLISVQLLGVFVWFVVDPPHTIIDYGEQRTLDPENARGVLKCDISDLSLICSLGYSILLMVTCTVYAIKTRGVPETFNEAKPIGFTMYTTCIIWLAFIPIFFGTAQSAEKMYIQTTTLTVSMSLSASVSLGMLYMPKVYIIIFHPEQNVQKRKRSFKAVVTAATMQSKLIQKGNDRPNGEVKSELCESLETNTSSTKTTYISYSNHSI
row,SMILES,z-score
1,O=C(Cn1nnc(-c2ccccc2)n1)N=Nc1c(O)[nH]c2ccccc12,-0.0918
2,CCOc1cc(C)c(S(=O)(=O)NC2CCCCC2)cc1C,-0.571
3,CCOc1ccc(C(C)=O)cc1N1C(=O)C2C(C1=O)C1C=CC2C12CC2 (stereo not given),4.92 (active)
4,Clc1ccc(/C=N/Nc2nnc(Cl)c3ccccc23)cc1,0.242
5,Cc1ccc(OCc2nn3c(-c4ccco4)nnc3s2)cc1,-1.14
6,Cc1ccc(S(=O)(=O)c2nc(S(C)(=O)=O)sc2N(C)C)cc1,0.113
7,Cc1ccc(-n2ncc3c(SCc4ccccc4)ncnc32)cc1,2.51
8,Cc1sc2ncnc(SCC(=O)N3CCCC3)c2c1C,0.342
9,Cc1ccc(C(=O)N/C(=C/c2cccc([N+](=O)[O-])c2)C(=O)NC(C)C)cc1,-0.0623
10,O=C(c1nc2ccccc2s1)N1CCSCC1,0.0723
11,CC(Sc1ccccn1)C(=O)Nc1ccccc1 (stereo not given),-0.408
12,COC(=O)c1ccc(CSc2nnc(Nc3ccccc3OC)s2)o1,4.01 (active)
13,Cc1nnc(SCc2nc(N)nc(Nc3ccccc3)n2)s1,-0.209
14,COc1ccc(/C=N/NC(=O)CCCOc2ccc(Cl)cc2Cl)cc1,-0.126
15,O=C(CSc1ccc2ccccc2c1)NCc1cccs1,0.0417
16,CCOC(=O)c1c(C)[nH]c(C(=O)OCCOc2ccccc2C)c1C,-0.0787
17,N=c1c(C(=O)NCc2ccco2)cc2c(=O)n3ccccc3nc2n1CCc1ccccc1,4.11 (active)
18,Cc1ccc(S(=O)(=O)NNc2nc3ccccc3nc2C(F)(F)F)cc1,-0.286
19,N#Cc1c2n(c(=S)n(-c3ccccn3)c1=O)CCCCC2,-0.927
20,Cc1ccc(Cl)cc1NC(=O)CC(O)(C(F)(F)F)C(F)(F)F,-2.38
21,Cc1c(C(=O)Oc2ccc(F)cc2)sc2ncn(Cc3cccc(F)c3)c(=O)c12,-0.113
22,CC(C)Cn1c(N)c(C(=O)CSc2ccccc2)c(=O)n(C)c1=O,-0.216
23,O=C(CCCn1c(=S)[nH]c2cc3c(cc2c1=O)OCO3)N1CCN(C2CCCCC2)CC1,-0.008
24,CC(=O)Oc1ccc(N(C(C)=O)S(=O)(=O)c2cccs2)c2ccccc12,4.9 (active)

row,SMILES,z-score
1,Cc1ccc2cccc(NC(=S)NC(=O)c3ccccc3)c2n1,1.02
2,CCc1cccc(NC(=O)NC2CCCCC2)c1,4.38 (active)
3,O=C(COC(=O)C12CC3CC(CC(C3)C1)C2)Nc1nc2c(F)c(F)c(F)cc2s1,-0.635
4,COC(=O)c1ccc(C(C(=O)NCc2ccccc2)N(Cc2ccco2)C(=O)c2cnccn2)cc1 (stereo not given),0.053
5,C=CCOc1cccc(C2/C(=C(/O)c3ccccc3)C(=O)C(=O)N2CCN2CCOCC2)c1 (stereo not given),-0.193
6,CCOC(=O)Cc1csc(NC(=O)c2cccc(OC)c2)n1,0.0443
7,N#Cc1c(-c2ccccc2)[nH]c(=S)[nH]c1=O,-0.744
8,COc1cccc(/C=N/NC(=O)C(=O)N2CCCC2)c1OC,-0.494
9,Cn1cnnc1SCC(=O)Nc1sc2c(c1C#N)CCCCC2,0.0796
10,O=C(NC(=S)N1CCCc2ccccc21)c1ccccc1,4.54 (active)
11,O=C(COc1ncnc2ccc(Br)cc12)NCc1ccc2c(c1)OCO2,-0.00987
12,O=C(N/N=C/c1ccc[nH]1)c1cccc([N+](=O)[O-])c1,-0.104
13,Cc1ccc(S(=O)(=O)N2CCN(C(=O)N(c3ccccc3)c3ccccc3)CC2)cc1,-0.559
14,CSc1ccc(Cc2ccc(Cl)cc2Cl)nn1,-0.154
15,COc1cccc(N2CCN(CC(=O)C34CC5CC(CC(C5)C3)C4)CC2)c1,0.0526
16,Cc1cccc(OCC(=O)NC(=S)Nc2ccccc2N2CCOCC2)c1,3.14 (active)
17,COC(=O)C(C)Sc1nnc(Cc2cc(=O)[nH]c(=O)[nH]2)n1-c1ccc(OC)cc1 (stereo not given),0.194
18,CS(=O)(=O)C1=NSC2=NC(=O)/C(=C\c3cccn3-c3ccc(Cl)cc3)C(=N)N21,-0.377
19,Cc1ccc(Cn2nnc3c(=O)[nH]c(C4CCN(S(=O)(=O)c5cc(C)ccc5C)CC4)nc32)cc1,0.616
20,CC(C)(C)C1CCC(OCC(O)CN2CCN(Cc3ccccc3)CC2)CC1 (stereo not given),-0.106
21,CN1CCN(C(=S)NC(=O)/C=C/c2cccc3ccccc23)CC1,2.03
22,COc1cc(NC(=O)c2ccco2)ccc1NC(=O)C(C)C,0.332
23,O=C(OCCN1C(=O)c2cccc3c(N4CCOCC4)ccc(c23)C1=O)c1ccc(Cl)cc1,-0.758
24,C/C(=N\NC(=O)c1ccco1)c1cc2ccccc2o1,0.664

row,SMILES,z-score
1,CSc1ccccc1C(=O)Nc1cccc(C(C)O)c1 (stereo not given),0.209
2,CCc1ccc(NC(=O)CCn2c(=O)oc3ccccc32)cc1,0.0251
3,O=C1CC(SCc2nc3ccccc3[nH]2)C(=O)N1c1ccc(F)cc1 (stereo not given),0.0187
4,COc1cc2cc(C#N)c(SCC(=O)N3CCOCC3)nc2cc1OC,0.593
5,Cc1cnc(NC(=O)CSc2nc3ccccc3c(=O)[nH]2)s1,2.14
6,CC(/C=N/n1c(-c2ccco2)n[nH]c1=S)=C\c1ccccc1,5.91 (active)
7,C=CCn1c(N)c(C(=O)Nc2ccccc2OC)sc1=S,0.333
8,c1ccc2sc(Nc3nc4cc5c(cc4s3)OCO5)nc2c1,0.501
9,O=C(NC1CCCCC1)N(Cc1nc2ccccc2c(=O)[nH]1)C1CCCC1,0.129
10,CCCC(=O)NC(=S)Nc1ccccc1C(F)(F)F,0.25
11,O=C(CN(Cc1ccco1)C(=O)c1ccc(Cl)cc1)Nc1ccc(Cl)c(Cl)c1,-0.0983
12,Fc1ccc(CSc2nc3ccccc3[nH]2)c2ccccc12,10.7 (active)
13,COc1cccc(C(=O)Nc2ccc(NC(C)=O)cn2)c1,0.157
14,COc1cccc(C(=O)OC2CCCN(C)C2)c1 (stereo not given),-0.125
15,CCOC(=O)CC1C(=O)NCCN1C(=O)c1cc2c(=O)n3ccccc3nc2s1 (stereo not given),-0.533
16,Cn1c(CNc2ccc(Cl)cc2)nnc1SCCN1CCCCC1,0.273
17,COc1cc(/C=C2\SC(c3ccc(C)cc3)=NC2=O)ccc1O,-0.769
18,O=C(Nc1nnc(CSCc2ccc(F)cc2)s1)c1ccc([N+](=O)[O-])cc1,2.51
19,CN1CCC(=NNC(=O)C(=O)NC2CCCC2)CC1,-0.0552
20,O=C(CC1Nc2ccccc2NC1=O)NCCCN1CCCCCC1 (stereo not given),2.07
21,Cc1cccc(N2C(=O)CS/C2=N\NC(=O)c2ccc(Br)cc2)c1C,1.16
22,COc1ccc(C(=O)C(OC(=O)c2ccccc2Cl)c2ccccc2)cc1 (stereo not given),-0.172
